These results are taken from PubChem BioAssay.

Test [1] can be described thus: optical density shifts of acrAB sulA E. coli – strain DRC41, OD650, 48 h, E. coli filamentation inducer project, primary screen (AID 1152).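 Note: E. coli MC1000 strain DRC41 lacking acrAB efflux pump and sulA.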 To be noted: higher = more signal, called active from +8 up or from −8 down.
The nature of test [2]: probe aLefty1 binding on compound microarray – biochemical, small-molecule microarray, 635/667 nm fluorescence, primary screen (AID 1153).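 Note: score merges spot fluorescence with signal-to-noise ratio from the scanned slide images.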 To be noted: higher = more signal.
A short description of test [3]: plasmodial surface anion channel blockers, osmotic lysis – cell-based, P. falciparum Indochina, OD700, 1 h, primary screen (AID 1154). The following applies: P. falciparum Indochina infected RBC osmotic lysis, higher = more signal, called active from +8 up or from −8 down.
A short description of test [4]: plasmodial surface anion channel blockers, osmotic lysis – cell-based, P. falciparum Indochina, OD700, 2 h, primary screen (AID 1155).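 Note: lysis reports solute entry through the parasite surface anion channel PSAC.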 To be noted: P. falciparum Indochina infected erythrocytes, higher = more signal, called active from +8 up or from −8 down.
Test [5] can be described thus: changes in parasitized red cell lysis, either direction – P. falciparum Indochina, OD700, 3 h, PSAC antagonist project, primary screen (AID 1156). To be noted: P. falciparum-infected erythrocytes, osmotic lysis, higher = more signal, called active from +8 up or from −8 down.
Test [6] is described as follows: plasmodial surface anion channel blockers, osmotic lysis – cell-based, P. falciparum Indochina, OD700, 18 h, primary screen (AID 1157). To be noted: P. falciparum Indochina infected erythrocytes, osmotic lysis OD700, 18 h; higher = more signal, called active from +8 up or from −8 down.
Test [7] is described as follows: S6 kinase pathway phospho-S6 level changes – cell-based, A549, cytoblot, luminescence, serum-stimulated, primary screen (AID 1158).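 Note: serum-stimulated A549 lung adenocarcinoma cells; signal is phosphorylated S6 detected by cytoblot immunostaining with HRP secondary.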 The following applies: 5 h, higher = more signal.
Test [8] has as its target NADPH oxidase 2 (Homo sapiens) (UniProt P04839). The test is described as follows: compounds shifting NOX2 Amplex Red fluorescence – cell-based, HEK293-NOX2, PMA-stimulated, NOX inhibitor project, primary screen (AID 1159). Note: test concentration not given here. To be noted: 45 min, higher = more signal, called active from +8 up or from −8 down.
For test [9], the target named is NADPH oxidase 4 (Homo sapiens) (UniProt Q9NPH5). The test is described as follows: compounds shifting NOX4 Amplex Red fluorescence – cell-based, HEK293-NOX4, tetracycline-induced, NOX inhibitor project, primary screen (AID 1160). To be noted: HEK293-NOX4, Amplex Red H2O2 fluorescence, 45 min; higher = more signal, called active from +8 up or from −8 down.
Test [10] addresses NADPH oxidase 5 (Homo sapiens) (UniProt Q96PH1). The test is described as follows: compounds shifting NOX5 Amplex Red fluorescence – cell-based, HEK293-NOX5, NOX inhibitor project, primary screen (AID 1161). The following applies: HEK293-NOX5, ionomycin, 45 min, higher = more signal.
Test [11] in a line: compound effects on lung adenocarcinoma cell viability – A549, calcein-AM fluorescence, 48 h, basal, profiling panel (AID 1162). Note: test concentration not given here. To be noted: higher = more signal.
Test [12] is described as follows: compound effects on differentiated 3T3-L1 adipocyte viability – cell-based, 3T3-L1 adipocytes, calcein-AM fluorescence, 48 h, basal, profiling panel (AID 1163). Note: test concentration not given here. To be noted: 3T3-L1 adipocytes viability, higher = more signal.
Test [13] is described as follows: compound effects on hepatocellular carcinoma cell viability – HepG2, calcein-AM fluorescence, 48 h, basal, profiling panel (AID 1164). Note: test concentration not given here. The following applies: higher = more signal.
Test [14] can be described thus: compound effects on multiple myeloma cell viability – MM1S, calcein-AM fluorescence, 48 h, basal, profiling panel (AID 1165).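 Note: viability of MM1S multiple myeloma cells under basal unstimulated conditions; test concentration not given here.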 To be noted: higher = more signal.
The nature of test [15]: calcein-AM signal in unstimulated myeloma cells – cell-based, calcein-AM fluorescence, 48 h, PK04 Diversity Set, profiling panel (AID 1166).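 Note: cells grown under basal conditions without added stimulus; test concentration not given here.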 To be noted: RPMI8226 myeloma viability, higher = more signal.
Test [16] in a line: JC-1 mitochondrial signal, unstimulated HepG2 cells – cell-based, JC-1 fluorescence, 24 h, 100 nL compound, profiling panel (AID 1167). Note: test concentration not given here. The following applies: HepG2 mitochondrial potential, higher = more signal.
Test [17] can be described thus: JC-1 mitochondrial signal, unstimulated adipocytes – cell-based, JC-1 fluorescence, 3T3-L1 adipocytes, 24 h, 100 nL compound, profiling panel (AID 1168). Note: test concentration not given here. To be noted: JC-1 mitochondrial fluorescence, higher = more signal, called active from +8 up or from −8 down.
A short description of test [18]: JC-1 mitochondrial signal, unstimulated myeloma cells – cell-based, JC-1 fluorescence, RPMI8226, 24 h, 100 nL compound, profiling panel (AID 1169). Note: test concentration not given here. To be noted: JC-1 mitochondrial potential fluorescence, higher = more signal.
Test [19] can be described thus: JC-1 mitochondrial signal, unstimulated MM1S myeloma – cell-based, JC-1 fluorescence, 24 h, 100 nL compound, profiling panel (AID 1170). Note: test concentration not given here. To be noted: MM1S mitochondrial potential, higher = more signal.
Test [20] can be described thus: resazurin metabolic signal in A549 cells – cell-based, resazurin fluorescence, 24 h, PK04 Diversity Set, profiling panel (AID 1171). Note: test concentration not given here. To be noted: A549 viability, higher = more signal, called active from +8 up or from −8 down.

The source made the active and inactive calls.

Sequence of NADPH oxidase 5 (Homo sapiens) (Q96PH1 whole entry, looked up): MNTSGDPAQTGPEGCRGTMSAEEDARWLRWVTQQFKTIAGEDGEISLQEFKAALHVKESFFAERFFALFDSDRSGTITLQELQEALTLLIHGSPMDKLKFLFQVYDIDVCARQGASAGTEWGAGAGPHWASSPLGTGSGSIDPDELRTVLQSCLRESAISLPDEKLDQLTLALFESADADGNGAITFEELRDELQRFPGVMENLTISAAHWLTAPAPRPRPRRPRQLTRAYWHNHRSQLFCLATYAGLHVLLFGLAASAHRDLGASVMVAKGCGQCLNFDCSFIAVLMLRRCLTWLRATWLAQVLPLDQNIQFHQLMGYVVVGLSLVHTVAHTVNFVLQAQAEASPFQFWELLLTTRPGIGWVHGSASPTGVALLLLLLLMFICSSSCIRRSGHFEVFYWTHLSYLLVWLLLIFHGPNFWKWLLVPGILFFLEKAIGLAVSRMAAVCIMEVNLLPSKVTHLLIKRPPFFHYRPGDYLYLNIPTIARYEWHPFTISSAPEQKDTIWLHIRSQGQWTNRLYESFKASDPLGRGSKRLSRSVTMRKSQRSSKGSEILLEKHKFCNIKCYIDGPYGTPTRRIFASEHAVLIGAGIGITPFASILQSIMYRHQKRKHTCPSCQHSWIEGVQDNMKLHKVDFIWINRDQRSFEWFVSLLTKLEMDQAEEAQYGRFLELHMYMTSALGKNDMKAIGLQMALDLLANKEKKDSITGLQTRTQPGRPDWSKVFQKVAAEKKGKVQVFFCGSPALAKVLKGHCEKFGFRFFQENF
Sequence of NADPH oxidase 4 (Homo sapiens) (Q9NPH5 whole entry, looked up): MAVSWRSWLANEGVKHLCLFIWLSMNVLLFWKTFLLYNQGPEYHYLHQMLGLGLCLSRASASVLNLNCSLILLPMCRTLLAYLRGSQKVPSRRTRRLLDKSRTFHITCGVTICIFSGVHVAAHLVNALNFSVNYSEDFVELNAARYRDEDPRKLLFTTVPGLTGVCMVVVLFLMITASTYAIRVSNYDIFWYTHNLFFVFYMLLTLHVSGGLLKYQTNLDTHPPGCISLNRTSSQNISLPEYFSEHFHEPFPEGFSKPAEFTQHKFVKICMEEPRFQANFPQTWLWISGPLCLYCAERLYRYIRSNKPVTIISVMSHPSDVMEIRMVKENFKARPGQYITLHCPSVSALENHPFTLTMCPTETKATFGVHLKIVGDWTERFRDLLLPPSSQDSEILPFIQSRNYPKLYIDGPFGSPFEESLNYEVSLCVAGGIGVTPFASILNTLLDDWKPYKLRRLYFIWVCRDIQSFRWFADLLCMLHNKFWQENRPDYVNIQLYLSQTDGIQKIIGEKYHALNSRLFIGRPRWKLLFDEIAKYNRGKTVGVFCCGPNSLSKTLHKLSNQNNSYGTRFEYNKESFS
Sequence of NADPH oxidase 2 (Homo sapiens) (P04839 whole entry, looked up): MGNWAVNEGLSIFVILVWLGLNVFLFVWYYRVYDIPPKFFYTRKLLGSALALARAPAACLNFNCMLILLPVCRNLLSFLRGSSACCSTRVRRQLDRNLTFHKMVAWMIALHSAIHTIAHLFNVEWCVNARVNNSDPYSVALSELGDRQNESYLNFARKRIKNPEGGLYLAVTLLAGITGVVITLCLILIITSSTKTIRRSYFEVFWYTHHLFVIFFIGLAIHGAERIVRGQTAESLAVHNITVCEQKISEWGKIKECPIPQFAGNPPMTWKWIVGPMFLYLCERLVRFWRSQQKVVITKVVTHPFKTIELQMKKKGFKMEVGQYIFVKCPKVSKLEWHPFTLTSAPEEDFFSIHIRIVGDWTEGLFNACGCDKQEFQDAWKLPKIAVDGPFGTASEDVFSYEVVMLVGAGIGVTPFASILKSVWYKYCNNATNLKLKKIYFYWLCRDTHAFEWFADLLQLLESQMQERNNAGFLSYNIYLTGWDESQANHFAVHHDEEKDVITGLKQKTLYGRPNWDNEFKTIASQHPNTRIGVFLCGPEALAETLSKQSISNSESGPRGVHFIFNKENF

As for `COc1ccc(C#Cc2ccc3c(c2)[C@]2(C(=O)N3)[C@H](c3ccc(O)cc3)N3[C@H](c4ccccc4)[C@H](c4ccccc4)OC(=O)[C@H]3[C@@H]2C(=O)Nc2nc3ccccc3s2)cc1`, the z-score in test [1] was 1.38 (inactive); in test [3] it was 0.92 (inactive); in [4] it was 0.347 (inactive); in test [5] it was 2.43 (inactive); in [6], 0.59 (inactive); in [7], 0.498. Also, the z-score was 1.13 (inactive) in test [8]; -0.838 (inactive) in test [9]; -1.34 in [10]; 0.453 in test [11]; 1.89 in test [12]; -0.0578 in test [13]. The z-score was -1.4 in test [14]; -2.6 in test [15]; -2.28 in test [16]; 0.0579 (inactive) in test [17]; -0.429 in [18]; 0.0506 in [19]. In addition, the z-score in test [20] was -1.21 (inactive). In test [2], this compound returned a composite z-score of 0.0994.
Take `CCOC(=O)C[C@H]1[C@H](OC(=O)c2cc3ccccc3oc2=O)[C@@H](NC(=O)c2ccccc2)c2cc(OCCCO)ccc2N1C(=O)c1ccccc1`: the z-score in test [1] was 0.0768 (inactive); in [3], 0.609 (inactive); in test [4] it was -1.44 (inactive); in test [5] it was -0.35 (inactive); in test [6], -2.88 (inactive); in test [7], 0.312. For the same compound, the z-score in [8] was -0.423 (inactive); in [9], -1.07 (inactive); in [10], -0.713; in test [11], 0.102; in test [12], 1.36; in [13], -0.521. Moreover, the z-score in test [14] was -0.836; in [15], -2.3; in test [16], 1.23; in [17] it was 0.434 (inactive); in test [18], -0.954; in test [19], 0.185. Besides, in test [20], the z-score was -0.238 (inactive). In [2], this compound came in with a composite z-score of 0.158.
For `CN(C)CCCCCCNC(=O)[C@@H]1C[C@@H]2C(=O)N3CCC[C@H]3C(=O)N2[C@@H]1c1cccc(OCCO)c1`, the z-score in [1] is -0.305 (inactive); in test [3] it was 3.6 (inactive); in test [4] it was 0.456 (inactive); in test [5], 0.77 (inactive); in [6], 0.448 (inactive); in test [7], -0.701. The z-score in test [8] was 1.03 (inactive); in test [9], -0.884 (inactive); in [10], 0.837; in test [11], -0.84; in test [12], -0.314; in test [13] it was -0.679. In addition, the z-score in test [14] is -0.592; in test [15], -0.156; in test [16] it was -1.06; in test [17], 0.444 (inactive); in test [18], 0.605; in test [19] it was 0.784. Moreover, the z-score in test [20] was -0.954 (inactive). In [2], this compound returned a composite z-score of 0.0231.
Turning to `COCCOC(=O)N1C(=O)[C@@]2(c3cc(C#CC4(O)CCCCCC4)ccc31)[C@H](C(=O)Nc1nc3ccccc3s1)[C@H]1C(=O)O[C@H](c3ccccc3)[C@H](c3ccccc3)N1[C@@H]2c1ccc(O)cc1`, the z-score is 0.0662 (inactive) in test [1]; 0.4 (inactive) in [3]; 0.925 (inactive) in test [4]; -0.186 (inactive) in [5]; 1.47 (inactive) in test [6]; -0.335 in test [7]. Further, the z-score is 1.01 (inactive) in test [8]; 0.286 (inactive) in test [9]; 0.785 in [10]; 0.638 in [11]; -0.457 in [12]; 0.74 in [13]. The z-score in test [14] was -0.227; in test [15], -2.46; in test [16], -3.17; in test [17], -0.421 (inactive); in test [18], -0.897; in test [19] it was -0.897. Moreover, the z-score in test [20] is -0.436 (inactive). The composite z-score in [2] came to 0.219.
Regarding `NC(=O)[C@@]1(Cc2ccccc2)COC(c2ccc(OCCCO)cc2)=N1`, the z-score in test [1] is 0.917 (inactive); in [3], 17.5 (active); in [4], 2.55 (inactive); in test [5], 0.121 (inactive); in test [6], -0.0697 (inactive); in test [7] it was -0.468. Also, the z-score in test [8] was -0.519 (inactive); in [9], -1.4 (inactive); in [10], -2.14; in [11], -0.291; in test [12] it was -0.0025; in [13], 0.532. Also, the z-score was 0.064 in test [14]; -0.453 in test [15]; -0.798 in [16]; -0.392 (inactive) in test [17]; -0.759 in test [18]; -0.172 in test [19]. Also, in test [20], the z-score is 0.138 (inactive). Besides, in test [2], the composite z-score came to 0.533.
Regarding `CCCCC(O)C1C=CC2C(=O)N(C)C(=O)C2N1N(c1ccccc1)c1ccccc1` (stereo not given), the z-score in [1] was -2.15 (inactive); in test [3] it was 3.81 (inactive); in test [4], 1 (inactive); in [5], 1.3 (inactive); in test [6], 0.951 (inactive); in test [7], -1.05. The z-score in test [8] was -0.334 (inactive); in test [9] it was -1.98 (inactive); in [10], -0.376; in test [11], -0.646; in test [12] it was -1.68; in test [13], 0.821. Also, the z-score was -0.769 in [14]; -0.938 in test [15]; -1.19 in test [16]; -1.3 (inactive) in test [17]; -0.198 in [18]; -0.497 in test [19]. For the same compound, in [20], the z-score was -0.7 (inactive). In test [2], this compound gave a composite z-score of 0.475.
Take `COCC(=C=CC[C@H](O)c1ccccc1OCCO)C[C@H](O)c1ccccn1`: the z-score is 0.769 (inactive) in [1]; 3.61 (inactive) in test [3]; 1.12 (inactive) in [4]; 1.74 (inactive) in test [5]; 0.382 (inactive) in [6]; 0.658 in test [7]. Also, the z-score in test [8] is 0.251 (inactive); in test [9] it was -0.831 (inactive); in test [10], -0.926; in [11], 1.12; in test [12] it was 0.381; in [13], 0.781. Moreover, the z-score was 0.943 in test [14]; 0.139 in test [15]; 1.01 in test [16]; -0.443 (inactive) in test [17]; -0.471 in test [18]; -1.09 in [19]. For the same compound, in [20], the z-score is -0.0836 (inactive). In test [2], this compound gave a composite z-score of -0.224.
`C=CCOC(=O)[C@@]1(Cc2ccccc2)C[C@H]2CO[C@H](c3ccc(OC)cc3)N2C1=O`: the z-score in test [1] is -0.0282 (inactive); in test [3] it was 1.36 (inactive); in test [4], 0.522 (inactive); in test [5] it was -0.256 (inactive); in test [6], 0.0894 (inactive); in test [7], -0.673. Besides, the z-score was 0.826 (inactive) in [8]; -0.213 (inactive) in test [9]; -1.93 in [10]; 0.158 in [11]; 0.223 in [12]; -0.311 in test [13]. Moreover, the z-score in test [14] was -0.657; in [15] it was -1.5; in test [16], -0.574; in test [17], 0.437 (inactive); in [18], -0.272; in test [19], -0.47. For the same compound, in test [20], the z-score was 0.864 (inactive). The same compound yielded a composite z-score in test [2] of -0.338.
